In the library only some 2.1% were active in any assay of this set; here they are far more common.
aSyn UTR inh – MLPCN primary screen, SNCA 5' untranslated region | alpha-synuclein 5'UTR reporter, inhibitor activity | inhibition, % (tested at 7.5 µM) | actives 0.82% (n = 300,000) | AID 1813, 2009; in the data active = inhibition above about 60%;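 note: H4 neuroglioblastoma cells stably carrying SNCA 5'UTR luciferase fusion; 0% = DMSO wells and 100% = positive control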
PAX8 reporter – inhibitors of PAX8-driven TPO luciferase reporter, primary screen, RMG-I cells, single concentration. inhibition, % at 12.6 µM. actives 1.2% (n = 360,000). SteadyGlo, 24 h;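 active = mean replicate inhibition at least 60% with every replicate also reaching 60%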;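 note: luciferase light reporting Pax8 driven TPO promoter activity; plate controls were median of neutral control wells for no effect and mitoxantrone controls for full effect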
Shn3 inh set2 – reduction of Shn3 3'UTR firefly luciferase signal, primary screen, Schnurri-3 inhibitor project, cell-based, Clone20 osteoblasts, set 2; inhibition, % at 12.5 µM; actives 0.52% (n = 360,000); Clone20 osteoblast Shn3 3'UTR firefly luciferase, 24 h;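 active = mean inhibition of at least 75% with every replicate also reaching 75%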;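 note: 0% = median of neutral control wells and 100% = pilot-screen positive control compound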
EBV LMP1 NFkB – EBV LMP1-driven NF-kappaB luciferase reporter inhibitors, primary screen, cell-based, luminescence, single point; LMP1-induced NF-kappaB luciferase reporter cells; inhibition, % at 12.5 µM; actives 0.69% (n = 350,000); in the data active = inhibition above about 41%;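 note: 0% = neutral control wells and 100% = reference inhibitor control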
MITF TRPM1 inh – inhibitors of MITF-dependent TRPM1 promoter reporter, primary screen, cell-based, SK-MEL-5, single point, luciferase; SK-MEL-5 TRPM1 promoter luciferase, 24 h; inhibition, % at 12.5 µM; actives 0.83% (n = 330,000);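 active = mean inhibition across replicates of 60% or more, whatever share of single replicates reaches that level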
Active calls of the source: *.

Results for C[C@H]1CCCCO[C@@H](CN(C)C)[C@@H](C)CN([C@@H](C)CO)C(=O)c2cc(NC(=O)Nc3ccc(C(F)(F)F)cc3)ccc2O1 ?
PAX8 reporter: 88*

Results for COc1ccc(S(=O)(=O)Nc2cc(SCC(=O)O)c(O)c3ccccc23)cc1 ?
aSyn UTR inh: 7; PAX8 reporter: -14; Shn3 inh set2: 13; EBV LMP1 NFkB: -9; MITF TRPM1 inh: 68*

What do the screens show for `Cc1cc(S(=O)(=O)N(Cc2ccc(C(C)C)cc2)CC2CCCO2)ccc1-n1cnnn1` (stereo not drawn)?
aSyn UTR inh: 30; Shn3 inh set2: -14; EBV LMP1 NFkB: 2; MITF TRPM1 inh: 4

What do the screens show for `Cn1c(CCN2CCN(c3ccccn3)CC2)nc2cc(NS(=O)(=O)c3ccccc3)ccc21`?
aSyn UTR inh: -25; PAX8 reporter: 72*; Shn3 inh set2: 49; EBV LMP1 NFkB: 8; MITF TRPM1 inh: 12

What do the screens show for `Cc1ccc(-n2nnc(-c3cnc4ccccc4c3)n2)cc1`?
aSyn UTR inh: 39; PAX8 reporter: -91; Shn3 inh set2: -34; EBV LMP1 NFkB: 7; MITF TRPM1 inh: 7

What do the screens show for `C[C@@H]1CCCCO[C@H](CN(C)Cc2ccc(C(F)(F)F)cc2)[C@H](C)CN([C@H](C)CO)C(=O)c2cc(NC(=O)c3ccccc3)ccc2O1`?
PAX8 reporter: 99*

What do the screens show for `CCC(=O)Nc1nc2ccccc2n1Cc1ccccc1Cl`?
aSyn UTR inh: 72*; PAX8 reporter: 21; Shn3 inh set2: -18; EBV LMP1 NFkB: 6; MITF TRPM1 inh: -5

How did Cc1nc2cc(NC(=O)c3ccc([N+](=O)[O-])s3)ccc2s1 do in these assays?
aSyn UTR inh: 77*; PAX8 reporter: -31; Shn3 inh set2: -7; EBV LMP1 NFkB: 21; MITF TRPM1 inh: 104*

What do the screens show for `O=C(CCS(=O)(=O)c1ccc(Cl)cc1)Nc1nc(-c2ccncc2)cs1`?
aSyn UTR inh: -29; PAX8 reporter: 96*; Shn3 inh set2: 35; EBV LMP1 NFkB: 0; MITF TRPM1 inh: 16

What do the screens show for `Cc1ccc(C(CNS(=O)(=O)c2ccccc2)N2CCN(C)CC2)cc1` (stereo not drawn)?
aSyn UTR inh: 1; PAX8 reporter: -11; Shn3 inh set2: 5; EBV LMP1 NFkB: -1; MITF TRPM1 inh: -10

Results for C[C@H]1CCCCO[C@H](CN(C)C(=O)Nc2cccc3ccccc23)[C@@H](C)CN([C@@H](C)CO)C(=O)c2cc(NC(=O)NC3CCCCC3)ccc2O1 ?
PAX8 reporter: 67*

What do the screens show for `O=C(Cc1ccc(Cl)cc1)Nc1ccc(N2CCN(C(=O)c3ccco3)CC2)cc1`?
aSyn UTR inh: 25; Shn3 inh set2: 90*; EBV LMP1 NFkB: 13; MITF TRPM1 inh: 5

Results for CCCc1sc(N/N=C/c2ccccn2)nc1-c1ccc(Br)cc1 ?
aSyn UTR inh: 82*; Shn3 inh set2: 84; EBV LMP1 NFkB: 59*; MITF TRPM1 inh: 58

Results for O=C(Nc1ccccc1)N1CCCCN2[C@H](CO)[C@H](c3ccc(C#Cc4ccccc4)cc3)[C@@H]2C1 ?
PAX8 reporter: 35

What do the screens show for `Clc1ccc2[nH]c(-c3ccccc3)cc2c1`?
Shn3 inh set2: -35; EBV LMP1 NFkB: -32; MITF TRPM1 inh: -44

What do the screens show for `CCc1nn(CC(=O)NCCc2ccc(Cl)cc2)c(=O)c2cccn12`?
aSyn UTR inh: -15; PAX8 reporter: 2; Shn3 inh set2: -23; EBV LMP1 NFkB: 1; MITF TRPM1 inh: 12

What do the screens show for `Cc1ccc(NC(=O)NCCCN2CCOCC2)cc1`?
aSyn UTR inh: -14; Shn3 inh set2: inconclusive; EBV LMP1 NFkB: -1; MITF TRPM1 inh: -5

Results for CCCC#Cc1ccc([C@@H]2[C@@H](CO)N3CCCCN(S(=O)(=O)Cc4ccccc4)C[C@@H]23)cc1 ?
PAX8 reporter: -8

What do the screens show for `O=c1cnc2ccccc2n1Cc1ccc(Br)cc1`?
aSyn UTR inh: -65; PAX8 reporter: -62; Shn3 inh set2: -26; EBV LMP1 NFkB: -6; MITF TRPM1 inh: -52

Results for O=C(N/N=C/c1cccc(O)c1)c1ccc2c(c1)OCCO2 ?
aSyn UTR inh: 15; PAX8 reporter: 7; Shn3 inh set2: -23; EBV LMP1 NFkB: 64*; MITF TRPM1 inh: -9
